# In PubChem BioAssay (NCATS):
# Records with an inconclusive call do not appear. Entries that show only a call come without a potency. Activity calls are given as the source filed them. Unless noted, the call rests on the fitted dose curve.
# Test system: not listed separately
# Assay: qHTS for Inhibitors of the Functional Ribonucleoprotein Complex (vRNP) of Lymphocytic Choriomeningitis Arenaviruses (LCMV): Viability assay - alamar blue signal for LCMV Primary Screen (AID 1347085; calls by dose curve; tested in HEK293 reporter line; further: nearly all actives have a fitted effect of over 80% in size)
# Conditions: alamar blue viability counter-screen, LCMV vRNP screen cells; series mostly up to 57.5 µM
row,SMILES,Potency
1,COC(=O)c1cc(S(N)(=O)=O)ccc1OC,inactive
2,NC(=O)NNc1ccccc1,inactive
3,CN(Cc1ccc(C(C)(C)C)cc1)Cc1cccc2ccccc12,inactive
4,O=C(CCN1CCN2CCCC2C1)N1c2ccccc2Sc2ccc(Cl)cc21 (stereo not given),inactive
5,CC1(C)CCC(C)(C)c2cc(NC(=O)c3ccc(C(=O)O)cc3)ccc21,inactive
6,CC(=O)c1ccc2c(c1)N(CCCN1CCC(CCO)CC1)c1ccccc1S2,inactive
7,NC1=NCC2c3ccccc3Cc3ccccc3N12 (stereo not given),inactive
8,CC(C(=O)O)c1ccc(CC2CCCC2=O)cc1 (stereo not given),inactive
9,C#C[C@]1(OC(C)=O)CC[C@H]2[C@@H]3CCC4=C[C@@H](OC(C)=O)CC[C@@H]4[C@H]3CC[C@@]21C,inactive
10,CCOc1ccc2nc(S(N)(=O)=O)sc2c1,inactive
11,CCCc1ncc(C(=O)O)s1,inactive
12,CC(C)N=C(N)/N=C(\N)Nc1ccc(Cl)cc1,inactive
13,Nc1ccc(C(=O)N2CC3CC(CN(Cc4ccccc4)C3)C2)cc1,inactive
14,Cc1c(C)c2c(c(C)c1OC(=O)CCC(=O)OCCO)CC[C@@](C)(CCC[C@H](C)CCC[C@H](C)CCCC(C)C)O2,inactive
15,C[N+]12CCC(CC1)C(OC(=O)C(O)(c1ccccc1)c1ccccc1)C2 (stereo not given),inactive
16,C[N+]1(C)CCC(=C(c2ccccc2)c2ccccc2)CC1,inactive
17,NCCNc1cccc2ccccc12,inactive
18,CCCC(C(=O)OCCN(CC)CC)(c1ccccc1)c1ccccc1,inactive
19,Cc1cccc(N(C)C(=S)Oc2ccc3c(c2)CCC3)c1,inactive
20,CCc1nnc(NS(=O)(=O)c2ccc(N)cc2)s1,inactive

row,SMILES,Potency
1,COc1ccc2nc(NC(=O)Nc3ccccc3)sc2c1,inactive
2,N#Cc1cc(NC(=O)C(=O)O)c(Cl)c(NC(=O)C(=O)O)c1,inactive
3,COc1ccc(C(Cl)=C(c2ccc(OC)cc2)c2ccc(OC)cc2)cc1,inactive
4,CC(C)c1cc2c(cc1S(=O)(=O)O)[C@@]1(C)CCC[C@@](C)(C(=O)O)[C@@H]1CC2,inactive
5,COc1cc2[nH]c(=O)[nH]c(=O)c2cc1OC,inactive
6,CN(C)CCn1nnnc1SCC1=C(C(=O)O)N2C(=O)[C@@H](NC(=O)Cc3csc(N)n3)[C@H]2SC1,inactive
7,O=C(O)CNC(=O)c1ccccc1I,inactive
8,O=C(OCC(COC(=O)c1cccnc1)(COC(=O)c1cccnc1)COC(=O)c1cccnc1)c1cccnc1,inactive
9,Cc1[nH]c(=O)c(C#N)cc1-c1ccc2nccn2c1,inactive
10,CCC(=O)c1ccc2c(c1)N(CCCN(C)C)c1ccccc1S2,inactive
11,C[C@@H](CN(C)C)CN1c2ccccc2Sc2ccccc21,inactive
12,Cc1nnc(C(=O)NC(C)(C)c2nc(C(=O)NCc3ccc(F)cc3)c(O)c(=O)n2C)o1,inactive
13,O=C1c2ccccc2S(=O)(=O)N1CCCCN1CCN(c2ncccn2)CC1,inactive
14,COc1ccccc1N1CCN(CC(O)COc2cccc3ccccc23)CC1 (stereo not given),inactive
15,O=C(O)CCC(=O)c1ccc(-c2ccccc2)cc1,inactive
16,NS(=O)(=O)c1cc2c(cc1Cl)NC(C1CC3C=CC1C3)NS2(=O)=O (stereo not given),inactive
17,Nc1c(CC(=O)O)cccc1C(=O)c1ccc(Br)cc1,inactive
18,CN1CCN(c2cc3c(cc2F)c(=O)c(C(=O)O)cn3-c2ccc(F)cc2)CC1,inactive
19,C[C@@H]1CCC[C@H](C)N1CCCC(O)(c1ccccc1)c1ccccn1 (stereo not given in full),inactive
20,CC(=O)O[C@]1(C(C)=O)CC[C@H]2[C@@H]3C=C(Cl)C4=CC(=O)CC[C@]4(C)[C@H]3CC[C@@]21C,inactive

# Biological target: Nucleoprotein (Lymphocytic choriomeningitis virus (strain Armstrong)) (UniProt P09992)
# Sequence (P09992 whole entry, looked up): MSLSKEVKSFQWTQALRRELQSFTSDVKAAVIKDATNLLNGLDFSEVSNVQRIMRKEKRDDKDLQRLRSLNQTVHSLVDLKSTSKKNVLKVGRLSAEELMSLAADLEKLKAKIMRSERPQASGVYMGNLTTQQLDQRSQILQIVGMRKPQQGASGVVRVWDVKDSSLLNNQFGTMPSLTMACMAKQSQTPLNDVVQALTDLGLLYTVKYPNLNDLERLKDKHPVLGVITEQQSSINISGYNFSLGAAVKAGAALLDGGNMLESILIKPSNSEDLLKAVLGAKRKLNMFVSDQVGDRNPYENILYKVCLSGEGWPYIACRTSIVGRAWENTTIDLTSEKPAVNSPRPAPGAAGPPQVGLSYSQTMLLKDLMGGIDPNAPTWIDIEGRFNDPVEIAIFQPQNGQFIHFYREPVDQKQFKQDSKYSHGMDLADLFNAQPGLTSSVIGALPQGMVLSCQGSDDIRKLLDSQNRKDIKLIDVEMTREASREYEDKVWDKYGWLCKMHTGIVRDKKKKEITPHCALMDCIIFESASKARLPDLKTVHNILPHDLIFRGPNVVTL
# Assay: qHTS for Inhibitors of the Functional Ribonucleoprotein Complex (vRNP) of Lymphocytic Choriomeningitis Arenaviruses (LCMV): LCMV Primary Screen - GLuc reporter signal (AID 1347086); further: nearly all actives have a fitted effect of over 70% in size
# Conditions: LCMV minigenome vRNP cell assay, Gaussia luciferase reporter; series mostly up to 57.5 µM
row,SMILES,Potency
1,COC(=O)c1cc(S(N)(=O)=O)ccc1OC,inactive
2,NC(=O)NNc1ccccc1,inactive
3,CN(Cc1ccc(C(C)(C)C)cc1)Cc1cccc2ccccc12,inactive
4,O=C(CCN1CCN2CCCC2C1)N1c2ccccc2Sc2ccc(Cl)cc21 (stereo not given),inactive
5,CC1(C)CCC(C)(C)c2cc(NC(=O)c3ccc(C(=O)O)cc3)ccc21,inactive
6,CC(=O)c1ccc2c(c1)N(CCCN1CCC(CCO)CC1)c1ccccc1S2,inactive
7,NC1=NCC2c3ccccc3Cc3ccccc3N12 (stereo not given),inactive
8,CC(C(=O)O)c1ccc(CC2CCCC2=O)cc1 (stereo not given),inactive
9,C#C[C@]1(OC(C)=O)CC[C@H]2[C@@H]3CCC4=C[C@@H](OC(C)=O)CC[C@@H]4[C@H]3CC[C@@]21C,inactive
10,CCOc1ccc2nc(S(N)(=O)=O)sc2c1,inactive
11,CCCc1ncc(C(=O)O)s1,inactive
12,CC(C)N=C(N)/N=C(\N)Nc1ccc(Cl)cc1,inactive
13,Nc1ccc(C(=O)N2CC3CC(CN(Cc4ccccc4)C3)C2)cc1,inactive
14,Cc1c(C)c2c(c(C)c1OC(=O)CCC(=O)OCCO)CC[C@@](C)(CCC[C@H](C)CCC[C@H](C)CCCC(C)C)O2,inactive
15,C[N+]12CCC(CC1)C(OC(=O)C(O)(c1ccccc1)c1ccccc1)C2 (stereo not given),inactive
16,C[N+]1(C)CCC(=C(c2ccccc2)c2ccccc2)CC1,inactive
17,NCCNc1cccc2ccccc12,inactive
18,CCCC(C(=O)OCCN(CC)CC)(c1ccccc1)c1ccccc1,inactive
19,Cc1cccc(N(C)C(=S)Oc2ccc3c(c2)CCC3)c1,inactive
20,CCc1nnc(NS(=O)(=O)c2ccc(N)cc2)s1,inactive

row,SMILES,Potency
1,COc1ccc2nc(NC(=O)Nc3ccccc3)sc2c1,inactive
2,N#Cc1cc(NC(=O)C(=O)O)c(Cl)c(NC(=O)C(=O)O)c1,inactive
3,COc1ccc(C(Cl)=C(c2ccc(OC)cc2)c2ccc(OC)cc2)cc1,inactive
4,CC(C)c1cc2c(cc1S(=O)(=O)O)[C@@]1(C)CCC[C@@](C)(C(=O)O)[C@@H]1CC2,inactive
5,COc1cc2[nH]c(=O)[nH]c(=O)c2cc1OC,inactive
6,CN(C)CCn1nnnc1SCC1=C(C(=O)O)N2C(=O)[C@@H](NC(=O)Cc3csc(N)n3)[C@H]2SC1,inactive
7,O=C(O)CNC(=O)c1ccccc1I,inactive
8,O=C(OCC(COC(=O)c1cccnc1)(COC(=O)c1cccnc1)COC(=O)c1cccnc1)c1cccnc1,inactive
9,Cc1[nH]c(=O)c(C#N)cc1-c1ccc2nccn2c1,inactive
10,CCC(=O)c1ccc2c(c1)N(CCCN(C)C)c1ccccc1S2,inactive
11,C[C@@H](CN(C)C)CN1c2ccccc2Sc2ccccc21,inactive
12,Cc1nnc(C(=O)NC(C)(C)c2nc(C(=O)NCc3ccc(F)cc3)c(O)c(=O)n2C)o1,inactive
13,O=C1c2ccccc2S(=O)(=O)N1CCCCN1CCN(c2ncccn2)CC1,inactive
14,COc1ccccc1N1CCN(CC(O)COc2cccc3ccccc23)CC1 (stereo not given),inactive
15,O=C(O)CCC(=O)c1ccc(-c2ccccc2)cc1,inactive
16,NS(=O)(=O)c1cc2c(cc1Cl)NC(C1CC3C=CC1C3)NS2(=O)=O (stereo not given),inactive
17,Nc1c(CC(=O)O)cccc1C(=O)c1ccc(Br)cc1,inactive
18,CN1CCN(c2cc3c(cc2F)c(=O)c(C(=O)O)cn3-c2ccc(F)cc2)CC1,inactive
19,C[C@@H]1CCC[C@H](C)N1CCCC(O)(c1ccccc1)c1ccccn1 (stereo not given in full),inactive
20,CC(=O)O[C@]1(C(C)=O)CC[C@H]2[C@@H]3C=C(Cl)C4=CC(=O)CC[C@]4(C)[C@H]3CC[C@@]21C,inactive
